Measured values: PubChem BioAssay AID720553 (National Center for Advancing Translational Sciences (NCATS), 2013)
In all, about 340,000 compounds went through this assay and about 3,300 (0.97%) were called active. The full list was thinned out, with actives kept by preference. A number with no mark means an inactive call.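 Rule for the calls: active = maximum activity change below -70%; inconclusive = maximum activity change from -70% to -50%; inactive = maximum activity change above -50%.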

The compounds below were run on Potassium voltage-gated channel subfamily H member 2, brain isoform KCNH2 3.1 (human) (assay: qHTS for Inhibitors of KCHN2 3.1: Mutant qHTS). Settings: U2OS KCNH2 3.1, thallium flux FluxOr; stronger effect = lower value.
Text: Many antipsychotic drugs that inhibit the neurotransmitter dopamine also bind to hERG1 channel which might help explain their antipsychotic activity but also produces cardiac side effects. The discovery of the novel KCNH2 3.1 isoform offers a potential new target for the development of antipsychotic drugs without cardiac side effects. This proposal will use a high throughput thallium flux assay developed for KCNH2 to screen compounds that modulate the activity of KCNH2 3.1. The wild type KCNH2 channel will also be screened in parallel to help define the selective modulators of this KCNH2 3.1 potassium channel. The resulting compounds will be validated in electrophysiology experiments. The availability of animal models will allow future testing in vivo for effects on memory and other aspects of animal physiology linked with psychosis. NIH Chemical Genomics Center [NCGC] NIH Molecular Libraries Probe Centers Network [MLPCN] MLPCN Grant: MH096539 Assay Submitter (PI): James Barrow, Johns Hopkins University, Lieber Institute for Brain Development
U2OS cells were resuspended in cell media containing 10% fetal calf serum (FCS) at a concentration of 2 million cells / mL. The solution was treated with the mutant (3.1) virus at 1.77 x 10^8 / mL and allowed to incubate at room temperature in the dark. After 4 hours of incubation, DMEM + 10% fetal bovine serum (FBS) was added to the cell solution. Three microliter was then dispensed into a 1536 tissue culture treated black assay plates which were incubated overnight at 37 C. Two microliter of loading buffer (HBSS + HEPES + Red40 dye quencher + FluxOr dye) was added and the assay plates were incubated for 45 min at room temperature in the dark. […] A stimulation buffer was added to the plate and the second kinetic read (2 min) was obtained. The rate constant was calculated from the kinetic reads and normalized to the positive and negative DMSO controls.
% is set by controls: 0 for no effect and ±100 for the full control effect.

Row | Compound | activity change
1 | CNC(=O)O/N=C(\N)Cc1csc2ccc(Cl)cc12 | 4.55%
2 | N#Cc1ccc(Cn2cc(C(=O)c3ccco3)c3ccccc32)cc1 | -80.8% (active)
3 | COC(=O)CN1C(=O)C2(C(C(=O)OC)=C(N)Oc3ccccc32)C2=C1CC(C)(C)CC2=O (stereo not given) | -17.7%
4 | OCC#CC[N+]1(CC#Cc2ccccc2)CCCC1 | 13.7%
5 | CCOC(=O)C1(CCc2ccccc2)CCN(Cc2ccco2)CC1 | -96.9% (active)
6 | CC(=O)NC(=O)NC(C)Cc1ccccc1 (stereo not given) | -18.9%
7 | c1ccc(CCNC2CCCCCC2)cc1 | 12.5%
8 | Cc1cc(C)cc(NC(=S)NC2CC3CCCC(C2)N3Cc2cccs2)c1 (stereo not given) | -73.1% (active)
9 | COC(=O)C1=C(c2ccc(F)cc2OCc2ccccc2)C[C@@H]2CC[C@H]1N2C(=O)NCc1ccc2[nH]ccc2c1 | 1.25%
10 | CCN1c2nc3c(C)cccn3c(=O)c2CC2(C(=O)N(C)C(=O)N(C)C2=O)C1C (stereo not given) | -4.08%
11 | CSc1ccc(C(=O)C2CCCN(Cc3ccn[nH]3)C2)cc1 (stereo not given) | -19%
12 | NC(=O)Cn1cc(C(=O)c2ccccc2F)c2ccccc21 | 3.8%
13 | CC1C2Cn3c(nc4ccccc43)C1N(C)O2 (stereo not given) | 20.5%
14 | CCOC(=O)C1(Cc2ccc(Cl)cc2)CCN(C(C)CCn2cccn2)CC1 (stereo not given) | -115% (active)
15 | CC(C)c1ccc(OCC(=O)N2CCN(C)CC2)c(Br)c1 | -93.1% (active)
16 | COP(=O)(OC)C(NC(=O)c1ccc(C)cc1)C(Cl)(Cl)Cl (stereo not given) | 10.5%
17 | CN(C)c1nc(N(C)C)nc(N(C#N)CCCl)n1 | -8.4%
18 | COc1cccc(CN2CCCC(C(=O)c3ccccc3SC)C2)c1O (stereo not given) | -72.3% (active)
19 | CC1CC=CCC12C(=O)NC(=S)NC2=O (stereo not given) | 10.6%
20 | CCOC(=O)C1(c2ccccc2)CCN(CC(O)c2ccc(NC(C)=O)cc2)CC1 (stereo not given) | -5.82%

Row | Compound | activity change
21 | COC(=O)C1=C(c2ccc(C(C)=O)cc2)C[C@@H]2CC[C@H]1N2C(=O)NCCNC(C)=O | 21.5%
22 | CC1=CC(=Cc2sc3ccccc3[n+]2C)C=C(C)O1 | -4.47%
23 | CN1CCN(C(=O)COc2ccc(C(C)(C)C)cc2Br)CC1 | -2.07%
24 | COc1ccc(C(=O)C2CCCN(Cc3ccc(C)s3)C2)cc1OC (stereo not given) | -13%
25 | CC(Cc1ccccc1)NCCC(c1ccccc1)c1ccccc1 (stereo not given) | -112% (active)
26 | CC(=C1C(=O)c2ccccc2C1=O)N1CCN(CCN=Cc2c(O)n(C)c(=O)n(C)c2=O)CC1 | 10.3%
27 | Cc1ncoc1C(=O)NCC1=C(c2cccc3ccccc23)C[C@@H]2CC[C@H]1N2Cc1ccco1 | -7.12%
28 | COC(=O)C1=C(c2ccc(F)cc2OCc2ccccc2)C[C@@H]2CC[C@H]1N2C(=O)NCc1ccc(C(C)(C)C)cc1 | -19.4%
29 | COc1ccc2[nH]c3c(c2c1)CCN[C@H]3C | 2.31%
30 | CSC1=NP(=S)(SC)N(C)c2nc3n(c21)CCC3 (stereo not given) | -5.66%
31 | c1ccc(CCN2CCC3(CC2)OCCO3)cc1 | -0.723%
32 | O=c1c2ccccc2nc(/C=C/c2ccc(F)cc2)n1-c1ccccc1O | -2.48%
33 | CC(C)c1ccc(OCC(=O)N2CCCN(C)CC2)cc1 | 10.3%
34 | CC1(C)C(c2ccccc2)=NC(c2cccnc2)=[N+]1[O-] | 0.45%
35 | COC(=O)C1=C(c2ccc(F)cc2OCc2ccccc2)C[C@@H]2CC[C@H]1N2C(=O)NCc1ccc(OC)c(OC)c1 | -73.8% (active)
36 | CC(=CCOc1ccc2ccc(=O)oc2c1)C1=CC(=O)C(C)(C)O1 | 4.08%
37 | CC(Cc1ccccc1)NC=O (stereo not given) | 13.6%
38 | COc1cc(OC)cc(C2(C#N)CCN(C)CC2)c1 | 5.57%
39 | c1ccc(C2NCc3ccccc3-n3cccc32)cc1 (stereo not given) | 12.2%
40 | Cn1c(O)c(C=Nc2ccc3c(c2)CCC3)c(=O)n(C)c1=O | -17.3%
